# ChEMBL document CHEMBL1157539, “Thousands of chemical starting points for antimalarial lead identification” (Nature, 2010)
# Legend:
# Type in all cases: functional
# Plasmodium falciparum [1] = test: GSK_TCMDC: Inhibition of Plasmodium falciparum 3D7 in whole red blood cells, using parasite LDH activity as an index of growth. Test compounds present at 2uM
# Plasmodium falciparum [2] = test: GSK_TCMDC: Inhibition of Plasmodium falciparum Dd2 in whole red blood cells, using parasite LDH activity as an index of growth. Test compounds present at 2uM
# HepG2 = test: GSK_TCMDC: Percent inhibition of human HepG2 cell line. Test compounds present at 10uM.
SMILES,Inhibition (Plasmodium falciparum [1]) [%],Inhibition (Plasmodium falciparum [2]) [%],Inhibition (HepG2) [%]
CCc1ccc(C2CCN(CCCCNC(=O)c3ccc(-c4ccc(C#N)cc4)cc3)CC2)c(OCCO)c1.Cl,94,61,24
CCCCCCCN(Cc1ccc(OC(C)(C)C(=O)OCC)cc1)C(=O)Nc1ccccc1OCC,93,94,0
COc1ccc(C2CC(=O)C3=C(C2)NC(C)=C(C(=O)OC2CCCC2)C3c2cccc(O)c2)cc1 (stereo unspecified),88,83,0
OC(CNc1ccnc(Nc2ccccc2)n1)c1cccc(C(F)(F)F)c1 (stereo unspecified),100,61,16
O=C(Cc1ccccc1)NC1(c2ccccc2)CCN(CCc2c[nH]c3ccc(F)cc23)CC1,87,62,29
CS(=O)(=O)c1cc2c(Nc3ccc(N4CCOCC4)cc3)c(C(N)=O)cnc2cc1Br.Cl,100,89,0
O=C(Cc1c[nH]cn1)Nc1cccc(-c2ccc(-c3nc4cc(C(F)(F)F)ccc4[nH]3)s2)c1,100,99,5
CCOC(=O)N1CCN(CCCNc2c3ccccc3nc3ccccc23)CC1.Cl,90,20,5
Fc1ccc2[nH]c(-c3ccc(-c4ccc(CNCc5cnn(-c6ccccc6)n5)cc4)cc3)nc2c1.O=C(O)C(F)(F)F,98,47,41
COCCSc1nc2scc(C)c2c(=O)n1Cc1cccc(OC)c1,92,33,0
COc1ccc(/C=C/C(=O)Nc2ccc(-c3ccncc3)cc2)cc1CCCN(C)C.O=C(O)/C=C\C(=O)O,100,86,3
CC(Oc1ccc(Cl)cc1Cl)c1nc(-c2ccc(NC(=O)c3ccco3)cc2)no1 (stereo unspecified),92,82,7
Cc1n[nH]c(C)c1C1CCN(CC2CCC(NC(=O)/C=C/c3ccc(Cl)c(Cl)c3)CC2)CC1 (stereo unspecified),100,53,15
CCCc1cc(N2CCC(N3CCCC3)CC2)nc(Nc2ccc(OC)cc2)n1,94,14,15
Cc1cc(CN2CC[C@H](NC(=O)c3ccc(Cl)c(Cl)c3)C2)ccc1OCCN1CCCC1.O=C(O)C(F)(F)F,100,92,56
CN(C)CCc1coc2ccc(C(=O)Nc3ccc(-c4ccc(O)cc4)cc3)cc12,100,40,28

SMILES,Inhibition (Plasmodium falciparum [1]) [%],Inhibition (Plasmodium falciparum [2]) [%],Inhibition (HepG2) [%]
O=C(O)C(F)(F)F.OCCN1CCN(Cc2cccc(-c3ccc(-c4nc5cc(C(F)(F)F)ccc5[nH]4)s3)c2)CC1,100,98,42
CNCCNCc1ccc(-c2ccc(-c3nc4cc(F)ccc4[nH]3)s2)cc1.O=C(O)C(F)(F)F,99,55,22
CC(CCc1ccccc1)NCC(O)c1cccc(C(F)(F)F)c1.Cl (stereo unspecified),99,98,18
CN(c1ccc2c(c1)nc(Nc1ccc(Cl)cc1)n2C)c1ccnc(Nc2ccc(CS(C)(=O)=O)cc2)n1.Cl,97,52,91
CC1(C)CCCN(c2ncc(-c3cccc(CNCc4ccccc4O)c3)cn2)C1,96,82,35
Cc1ccc2cc(NC(=O)CCCCCCCON3C(N)=NC(N)=NC34CCCCC4)ccc2n1.O=C(O)C(F)(F)F,98,86,6
COc1cc(Cc2cnc(N)nc2N)ccc1OCc1ccc(-c2ccccc2C#N)cc1,93,3,32
CC1CCCN(S(=O)(=O)c2ccc(NC(=O)c3cc(-c4ccccc4O)n[nH]3)cc2)C1 (stereo unspecified),93,49,12
O=C(Cc1ccc([N+](=O)[O-])cc1)N1CCc2cc3nccc(N4CCN5CCC[C@@H]5C4)c3cc21,95,7,0
CN(C)CCNCc1ncsc1-c1ccc2c(Nc3ccc(F)cc3Cl)ccnc2c1,100,95,0
Oc1ccc(OCc2ccccn2)cc1,98,0,5
O=c1cc(NCCCNC(c2ccccc2)c2ccc(Cl)c(Cl)c2)[nH]c2ccccc12 (stereo unspecified),89,94,13
COc1ccc2c(c1)CCCC2NCCCCNC(=O)c1ccc(NC(=O)c2ccc(Cl)cc2)cc1 (stereo unspecified),100,49,27
CCn1c(-c2nonc2N)nc2c(-c3cc4ccccc4s3)ncc(C(=O)N3CCC(N)C3)c21.O=C(O)C(F)(F)F (stereo unspecified),98,66,99
Cc1ccc2c(=NN=Cc3ccc(Cl)cc3)cc(C)[nH]c2c1,100,34,0
CCCCOc1cc2ncc(C(=O)OCC)c(O)c2cc1OCCCC,97,96,0
